# Experimental data published in PubChem BioAssay (NCATS).
# Several values for one entry are separate records, joined by “and”; a condition that tells them apart may be missing. Identical values can stand only once. Records with an inconclusive call do not appear. Activity calls are given as the source filed them. Unless noted, the call rests on the fitted dose curve; in most records, active means well fitted curve in the direction sought with a large enough effect; inconclusive means small, poorly fitted or top-dose-only effect, or another doubt; inactive means no such curve, though single readings can be large; an effect the other way counts as inactive or inconclusive.
# How the values were obtained:
# [1] = qHTS assay for environmental chemicals that activate the Aryl hydrocarbon Receptor (AhR) signaling pathway (AID 651777); details: 1A2-DRE human hepatoma cells, luciferase, 24 h; activation: active compounds read high; further: nearly all actives have a fitted effect of over 15% in size; further: potency means the concentration at half of the fitted maximal effect; on activation: % of control where 0% means no effect
# Outline: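 Stable CYP1A2 promoter/DRE-luciferase human hepatoma line treated 24 hr; One-Glo luminescence, 30 min RT.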
# [2] = biological target: Peroxisome proliferator-activated receptor alpha (Homo sapiens) (UniProt Q07869); test: qHTS assay for small molecule agonists of the peroxisome proliferator-activated receptor alpha (PPARalpha) signaling pathway (AID 651778); details: PathHunter PPARalpha complementation, chemiluminescence, 6 h; active compounds read high; further: % of control where 0% means no effect
# Outline: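 Cells plated at 2,000/well and held overnight at 37 C, 5% CO2, then compound added by pin tool for 6 hr; after PathHunter detection reagent and 60 min at room temperature, chemiluminescence from enzyme complementation was read.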
# [3] = biological target: Nuclear receptor ROR-gamma (Homo sapiens) (UniProt P51449); test: qHTS assay for small molecule antagonists of the retinoid-related orphan receptor gamma (ROR-gamma) signaling pathway (AID 651802); further: nearly all actives have a fitted effect of over 60% in size; further: potency means the concentration at half of the fitted maximal effect
# Outline: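 Antagonism is scored as a fall in luminescence from a RORE-luciferase reporter in CHO cells expressing ROR under a TET-inducible promoter, measured 16hr after doxycycline induction in the presence of compound.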
# [4] = biological target: Tumor necrosis factor (Homo sapiens) (UniProt P01375); test: qHTS assay to identify small molecules that stimulate Tumor Necrosis Factor-alpha (TNF-alpha) secretion (AID 651757; active means well fitted curve in the direction sought with a large enough effect in the signal ratio; the % refers to the signal ratio; further: 0% is about no effect)
# Outline: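 Secreted TNF-alpha from compound-treated THP-1 cells (17 hrs, 37 C) was quantified with a homogeneous time-resolved fluorescence antibody assay.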
# [5] = qHTS assay to identify small molecules that stimulate interleukin-8 (IL-8) secretion (AID 651758; active means well fitted activation curve with a large enough effect in the signal ratio; the % refers to the signal ratio; further: 0% is about no effect)
# Outline: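 THP-1, 2000 cells/well; cpd 16 h, 37 C; add cryptate + XL665 anti-IL-8 Abs; RT 1-3 h; TR-FRET read.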
# Sequence of Nuclear receptor ROR-gamma (Homo sapiens) (P51449 whole entry, looked up): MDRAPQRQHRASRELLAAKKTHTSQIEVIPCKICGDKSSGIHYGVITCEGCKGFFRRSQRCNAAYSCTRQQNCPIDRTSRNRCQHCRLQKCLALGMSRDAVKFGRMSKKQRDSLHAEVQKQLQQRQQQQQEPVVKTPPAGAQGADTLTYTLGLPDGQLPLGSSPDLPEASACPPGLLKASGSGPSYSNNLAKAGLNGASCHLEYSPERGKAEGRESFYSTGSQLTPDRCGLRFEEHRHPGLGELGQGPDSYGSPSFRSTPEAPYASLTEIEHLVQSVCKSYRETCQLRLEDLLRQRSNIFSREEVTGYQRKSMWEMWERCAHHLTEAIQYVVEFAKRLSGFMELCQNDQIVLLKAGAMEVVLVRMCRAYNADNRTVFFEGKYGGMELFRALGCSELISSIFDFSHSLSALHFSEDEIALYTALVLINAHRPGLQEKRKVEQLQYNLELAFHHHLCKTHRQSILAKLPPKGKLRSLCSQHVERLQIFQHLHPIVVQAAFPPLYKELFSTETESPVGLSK
# Sequence of Peroxisome proliferator-activated receptor alpha (Homo sapiens) (Q07869 whole entry, looked up): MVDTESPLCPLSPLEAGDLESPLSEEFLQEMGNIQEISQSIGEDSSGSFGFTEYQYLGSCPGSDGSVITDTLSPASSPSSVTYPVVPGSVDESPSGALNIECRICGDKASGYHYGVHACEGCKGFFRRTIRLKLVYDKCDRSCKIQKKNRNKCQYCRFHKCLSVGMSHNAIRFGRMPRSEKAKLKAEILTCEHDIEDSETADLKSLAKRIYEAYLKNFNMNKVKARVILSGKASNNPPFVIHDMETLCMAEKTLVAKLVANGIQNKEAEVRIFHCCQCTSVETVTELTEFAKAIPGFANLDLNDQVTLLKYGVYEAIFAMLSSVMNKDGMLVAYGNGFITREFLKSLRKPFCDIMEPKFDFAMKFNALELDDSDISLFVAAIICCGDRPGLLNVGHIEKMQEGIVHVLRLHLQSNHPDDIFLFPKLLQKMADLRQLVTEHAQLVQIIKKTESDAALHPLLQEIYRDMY
# Sequence of Tumor necrosis factor (Homo sapiens) (P01375 whole entry, looked up): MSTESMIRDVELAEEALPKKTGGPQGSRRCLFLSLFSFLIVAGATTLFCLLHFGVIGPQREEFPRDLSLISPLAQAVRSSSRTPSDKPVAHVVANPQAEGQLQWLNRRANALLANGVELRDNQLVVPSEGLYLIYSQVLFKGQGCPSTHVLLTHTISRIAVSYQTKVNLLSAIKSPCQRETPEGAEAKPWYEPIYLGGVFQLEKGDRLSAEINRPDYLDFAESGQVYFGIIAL
compound,measurement,setting,value
O=c1cc(-c2ccccc2)oc2ccccc12,Potency,[1],50.1 µM (active) and 44.7 µM (active)
same,max response,[2],0.229% (inactive) and -0.923% (inactive)
c1cnc2c(c1)ccc1cccnc12,activation,[1],2.54% (inactive)
same,max response,[2],-3.72% (inactive)
same,Potency,[3],2370 nM (active)
Nc1nc2ccc([N+](=O)[O-])cc2s1,activation,[1],8.89% (inactive)
same,max response,[2],-11% (inactive)
CCCOC(=O)c1ccc(O)cc1,outcome,[4],inactive
same,Potency,[5],inactive
same,activation,[1],3.41% (inactive) and 2.32% (inactive)
same,max response,[2],0.116% (inactive) and 2.06% (inactive) and -4.76% (inactive)
same,Potency,[3],inactive
O=C(OCc1ccccc1)c1ccccc1,max response,[2],-1.34% (inactive)
O=C(O)c1cc(O)c(O)c(O)c1,activation,[1],-0.689% (inactive)
same,max response,[2],-13% (inactive)
same,Potency,[3],inactive
O=C(O)c1ccccc1Nc1cccc(C(F)(F)F)c1,activation,[1],0.429% (inactive)
NCCO,outcome,[4],inactive
same,activation,[1],-0.695% (inactive)
same,max response,[2],-2.8% (inactive)
same,Potency,[3],inactive
CN(C)c1ccc(C(=C2C=CC(=[N+](C)C)C=C2)c2ccccc2)cc1,max response,[2],-10.3% (inactive)
O=C1CN(/N=C/c2ccc([N+](=O)[O-])o2)C(=O)N1,Potency,[5],inactive
same,activation,[1],4.15% (inactive)
same,max response,[2],-1.28% (inactive)
Nc1ccc([N+](=O)[O-])cc1O,activation,[1],7.01% (inactive)
same,max response,[2],-5.57% (inactive) and -3.71% (inactive)
same,Potency,[3],inactive
COc1cc(CNC(=O)CCCC/C=C/C(C)C)ccc1O,outcome,[4],inactive
same,activation,[1],-0.69% (inactive) and 1.8% (inactive)
same,max response,[2],-1.35% (inactive) and 5.82% (inactive)
